Data on 28 compounds can be found in publication PMC4336329 (PLoS ONE, 2015).

SMILES strings stand for the structures. Among all 310,000 compounds or so, about 14,000 (4.5%) showed an effect of 50% or more. Effects have a minus sign here. The sample as a whole holds a higher share of strong results than the screen did.
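Note: peak tail current of the secondary pulse compared with the same well before compound.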

The test deals with human ether-à-go-go-related gene (hERG) potassium channel (human, UniProt Q12809). Description: primary screen, population patch clamp on CHO cells stably expressing hERG; higher = less effect of the substance.
human ether-à-go-go-related gene (hERG) potassium channel, sequence (Q12809 whole entry, looked up): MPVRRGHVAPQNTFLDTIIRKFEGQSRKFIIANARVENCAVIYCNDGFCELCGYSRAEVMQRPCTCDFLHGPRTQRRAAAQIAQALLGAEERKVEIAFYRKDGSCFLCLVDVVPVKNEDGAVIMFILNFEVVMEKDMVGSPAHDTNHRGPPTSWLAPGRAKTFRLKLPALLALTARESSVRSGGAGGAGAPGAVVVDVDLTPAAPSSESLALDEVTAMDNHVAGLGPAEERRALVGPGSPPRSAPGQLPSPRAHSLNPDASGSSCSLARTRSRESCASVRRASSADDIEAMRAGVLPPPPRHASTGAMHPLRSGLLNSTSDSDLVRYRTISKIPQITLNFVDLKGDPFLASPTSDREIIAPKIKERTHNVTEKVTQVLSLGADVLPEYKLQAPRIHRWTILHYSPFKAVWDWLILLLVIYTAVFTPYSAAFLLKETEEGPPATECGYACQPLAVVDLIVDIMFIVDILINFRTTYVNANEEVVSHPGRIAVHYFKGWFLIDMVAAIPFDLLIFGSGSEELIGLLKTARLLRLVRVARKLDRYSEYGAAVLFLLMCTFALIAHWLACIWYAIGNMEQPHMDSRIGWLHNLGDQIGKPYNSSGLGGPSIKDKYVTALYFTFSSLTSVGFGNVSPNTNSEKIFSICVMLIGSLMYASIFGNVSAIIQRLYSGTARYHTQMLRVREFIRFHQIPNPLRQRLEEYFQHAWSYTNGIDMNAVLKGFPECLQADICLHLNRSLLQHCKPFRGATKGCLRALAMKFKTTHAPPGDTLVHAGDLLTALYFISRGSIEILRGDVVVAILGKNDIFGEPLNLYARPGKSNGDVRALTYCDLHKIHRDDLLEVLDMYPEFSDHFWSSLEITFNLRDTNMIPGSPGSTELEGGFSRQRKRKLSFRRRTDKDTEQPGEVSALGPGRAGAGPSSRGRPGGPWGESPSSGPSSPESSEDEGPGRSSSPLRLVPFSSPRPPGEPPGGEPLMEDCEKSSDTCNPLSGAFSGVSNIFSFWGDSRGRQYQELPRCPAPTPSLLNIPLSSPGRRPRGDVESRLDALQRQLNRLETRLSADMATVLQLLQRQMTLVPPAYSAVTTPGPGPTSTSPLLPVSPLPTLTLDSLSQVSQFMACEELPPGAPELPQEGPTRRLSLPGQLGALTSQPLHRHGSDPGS
Turning to `OCCC1CN(C2CSCCSC2)CCN1Cc1ccccc1` (stereo not shown), the “hERG current change (%, negative = inhibition) at 10uM” value was 11.9%.
Take `CCCCCn1c(CN2CCN(C(=O)OCC)CC2)nc2c1c(=O)n(C)c(=O)n2C`: the “hERG current change (%, negative = inhibition) at 10uM” value came to -34.6%.
For `O=[N+]([O-])c1cccc(S(=O)(=O)N2CCC(c3nc(-c4ccncc4)no3)CC2)c1`, the “hERG current change (%, negative = inhibition) at 10uM” value was found to be 1.54%.
With `Cc1cccc(N(CC(O)CON=C2c3ccccc3-c3ccccc32)S(C)(=O)=O)c1` (stereo not shown) the figure was 15.1%; with `O=S1(=O)CCS(=O)(=O)C1c1ccccc1`, -1.95%.
As for `Cc1cc(Nc2ccc(F)cc2C)n2ncnc2n1`, the “hERG current change (%, negative = inhibition) at 10uM” value amounted to -4.78%.
Consider `CCCc1[nH]n(-c2nc3ccccc3s2)c(=O)c1C=NCCCOC`, for which the “hERG current change (%, negative = inhibition) at 10uM” value is -57.2%.
For `Cn1nc(C(=O)N2CCN(c3ccc(F)cc3)CC2)c2c1-c1ccccc1S(=O)(=O)C2`, the “hERG current change (%, negative = inhibition) at 10uM” value is listed as -54.3%.
Regarding `COc1ccc(OC)c(NC(=O)Nc2nnc(N3CCC(C)CC3)s2)c1`, the “hERG current change (%, negative = inhibition) at 10uM” value is on record as 5.07%.
`CC(=O)c1ccc(N2CCN(C(=O)COc3ccccc3F)CC2)c(F)c1`: the “hERG current change (%, negative = inhibition) at 10uM” value is given as -39.7%.
With `Cc1ccc(SCc2ccc(C(=O)N3CCCCC3)cc2)cc1`, the “hERG current change (%, negative = inhibition) at 10uM” value was 1.58%.
With `COc1ccc(CCn2c(N)c(C(=O)NCc3ccco3)c3nc4ccccc4nc32)cc1`, the “hERG current change (%, negative = inhibition) at 10uM” value is listed as 0.65%.
With `CSc1nc(C)cc(C)c1S(=O)(=O)c1ccccc1C` the figure was 7.41%; with `O=[N+]([O-])c1cc(C(F)(F)F)ccc1NC1CCN(Cc2ccccc2)CC1`, -68%.
With `O=C(c1ccco1)N1CCN=C1SCc1cccc(F)c1`, the “hERG current change (%, negative = inhibition) at 10uM” value is reported as -6.98%.
With `O=C(Cc1ccc(S(=O)(=O)N2CCCC2)s1)N1CCN(c2ccccc2)CC1` the figure was -28.4%; with `COC(=O)CCCC(=O)N1CCC(CCC(=O)NCc2ccc(F)cc2)CC1`, -24%; with `CSc1ccc(Cl)c(C(=O)OCC(=O)NCC(C)C)c1`, -21%.
`COc1ccc(C2=NOC3(CC(=O)N(c4ccc(C)cc4)C3=O)C2)c(OC)c1` (stereo not shown): the “hERG current change (%, negative = inhibition) at 10uM” value is reported as 4.08%.
Regarding `O=C(Nc1ccnn1C1CCN(C(=O)c2cc(Cl)ccc2F)CC1)C1CCOC1` (stereo not shown), the “hERG current change (%, negative = inhibition) at 10uM” value is given as 23.6%.
Consider `CCS(=O)(=O)Nc1cccc(C2=NN(S(C)(=O)=O)C(c3cccs3)C2)c1` (stereo not shown), for which the “hERG current change (%, negative = inhibition) at 10uM” value came out at -11.1%.
With `CCOc1ccccc1C(=O)NC(C)c1ccc(-n2ccnc2)cc1` (stereo not shown) the figure was -57.5%.
As to `CCOc1ncccc1C(=O)OCC(=O)Nc1ccc2c(c1)OCO2`, the “hERG current change (%, negative = inhibition) at 10uM” value is on record as 12.6%.
Under `CC(C)(C)OC(=O)NCCCCCNC(=O)c1[nH]cnc1C(=O)Nc1ccc(Cl)cc1` stands -6.26%.
On to `Cc1ccc(S(=O)(=O)/C(C#N)=C/c2c(N3CCN(C)CC3)nc3c(C)cccn3c2=O)cc1`, for which the “hERG current change (%, negative = inhibition) at 10uM” value is on record as -67.5%.
For the compound `COCCC(=O)N1CCCC(C(=O)c2ccc(Oc3ccccc3)cc2)C1` (stereo not shown), the “hERG current change (%, negative = inhibition) at 10uM” value was -79.3%.
Under `Cc1ccc(S(=O)(=O)CCC(=O)Nc2ccc3nc(C)sc3c2)cc1` stands 3.75%.
For `Cc1cc(C)cc(NC(=S)NC2CC3CCC(C2)N3Cc2ccco2)c1` (stereo not shown), the “hERG current change (%, negative = inhibition) at 10uM” value is given as -71.5%.
